Results on 40 compounds are retold here after PubChem BioAssay (EPA / NIEHS).

Calls of active or inactive are those of the source. How the source made its calls: active means hit-call score of the fitted dose curve at least 0.9, where 1 is the maximum; inactive means score below 0.9.

The nature of this assay: APR_HepG2_MitoticArrest_72hr: Apredica 72-hour HepG2 Assay for Mitotic Arrest (AID 2282918). The following applies: high-content imaging, actives raise or lower the signal. How it is done:
APR_HepG2_72hr is a cell-based, multiplexed-readout assay that uses HepG2, a human liver cell line, with measurements taken at 72 hours after chemical dosing in a 384-well plate.APR_HepG2_MitoticArrest_72hr is one of 10 assay component(s) measured or calculated from the APR_HepG2_72hr assay. It is designed to make measurements of cell phenotype, a form of morphology reporter, as detected with fluorescence intensity signals by HCS Fluorescent Imaging technology.Data from the assay component APR_HepG2_MitoticArrest_72hr was analyzed into 1 assay endpoint. This assay endpoint, APR_HepG2_MitoticArrest_72hr, was analyzed with bidirectional fitting relative to DMSO as the negative control and baseline of activity. Using a type of morphology reporter, measures of protein for gain or loss-of-signal activity can be used to understand the signaling at the pathway-level as they relate to the gene . Furthermore, this assay endpoint can be referred to as a primary readout, because this assay has produced multiple assay endpoints where this one serves a signaling function. To generalize the intended target to other relatable targets, this assay endpoint is annotated to the cell cycle intended target family, where the subfamily is arrest.
Cells were treated with dimethyl sulfoxide (DMSO) as a solvent control at a final concentration of 0.5% v/v or with compounds in DMSO with a resulting final DMSO concentration of 0.5% v/v. Compound treatment was done at concentrations of 0.39, 0.78, 1.56, 3.12, 6.24, 12.5, 25, 50, 100, and 200 uM in duplicate on each plate. Cells were treated with compounds for 1, 24, or 72 hr. Carbonyl […] m-chloro-phenylhydrazone (CCCP) and taxol were used as positive controls for mitochondrial function and cytoskeletal stability, respectively; DMSO served as the negative control for this experiment. Cells were fixed by the direct addition of 50 uL formaldehyde in Hank's Balanced Salt Solution (HBSS) to a final concentration of 3.7%. After incubation in the fixation medium for 30 min at room temperature (293-298 K), cells were rinsed twice with HBSS and treated with cell permeabilization buffer (16 uL of 0.5% Triton X-100) for 10 min at room temperature (293-298 K) before labeling. For mitochondrial membrane potential and mitochondrial measurements, pre-fixed cells were incubated with 50 uL of MitoTracker Red CMXRos (Invitrogen) at a concentration of 250 nM for 30 min before fixation. In the remaining cases, post-fixed cells were labeled by incubation with a multiplexed mixture of primary antibodies in HBSS for 60 min at room temperature (293-298 K) to detect immunoreactivity of c-Jun (1:500), phospho-histone H3 (1:100), phospho-histone H2A.x (1:200), p53 (1:400), alpha-tubulin (1:200) and Hoechst 33342 (2 ug/mL). Cells were labeled for multiplexed imaging on two separate plates: a) Hoechst 33342, MitoTracker Red, phospho-histone H3, and alpha-tubulin, and b) Hoechst 33342, phospho-histone H2A.x, and c-Jun. A final rinse with HBSS (50 uL) was performed before analysis. The primary and secondary antibodies for the proteins were phospho-histone H3 (rabbit anti-phospho-histone H3 and FITC-donkey anti-rabbit IgG), phospho-histone H2A.x (mouse anti-phospho-histone H2A.x and FITC-donkey anti-mouse IgG), c-Jun (rabbit anti-phospho-c-Jun and Cy3-donkey anti-rabbit IgG), p53 (sheep anti-p53 and Cy5-donkey anti-sheep IgG), alpha-tubulin (mouse anti-alpha-tubulin and Cy5-donkey anti-mouse IgG). These antibodies are available as the CellCiphr HepG2 assay kit (Millipore).Digital images of each well were captured using a Cellomics ArrayScan VTI (Thermo Scientific Cellomics) (0.8 NA objective, 0.63x optical coupler, and XF-93 filter set) at 20x magnification. The images were acquired using the autofocus feature of the ArrayScan instrument, which entails the following steps. First, the camera focuses on channel 1 (Hoechst 33342), where nuclei are identified. Second, a Z offset of 1 um is used for capturing mitochondria (MitoTracker Red). […]
Consider `CCN(C(=O)c1cc(C)cc(OC[C@H](C)Nc2ccncc2)c1)C(C)C`, for which the compound was called inactive. As to `C=CC(=C)CCC=C(C)C`, the outcome was inactive. On the same count and under the same terms, to `C1=CCCC=CCCC=CCC1` belongs “inactive”; to `Cc1ccc(N)cc1O`, “inactive”; to `CCNc1ccccc1`, “inactive”. For `Nc1nc2ncc(CNc3ccc(C(=O)N[C@@H](CCC(=O)O)C(=O)O)cc3)nc2c(=O)[nH]1`, the result was inactive.

On to `Cn1c(=O)cc(Oc2ccc(F)cc2F)c2cnc(NCC(C)(C)O)nc21`, for which the compound was classed as inactive.

For `CN(C)c1ccc(N=NS(=O)(=O)O)cc1`, the result was inactive. The term AC50 denotes the concentration giving half of the maximal activity seen. Turning to `Cc1[nH]cnc1C[C@H]1CCc2c(C)c3ccccc3n2C1=O`, the AC50 was 98.8 µM (active). With `O=C(OC[C@H]1O[C@@H](OC(=O)c2cc(O)c(O)c(OC(=O)c3cc(O)c(O)c(O)c3)c2)[C@H](OC(=O)c2cc(O)c(O)c(OC(=O)c3cc(O)c(O)c(O)c3)c2)[C@@H](OC(=O)c2cc(O)c(O)c(OC(=O)c3cc(O)c(O)c(O)c3)c2)[C@@H]1OC(=O)c1cc(O)c(O)c(OC(=O)c2cc(O)c(O)c(O)c2)c1)c1cc(O)c(O)c(OC(=O)c2cc(O)c(O)c(O)c2)c1`, the call was inactive. In the case of `Cn1cnc([N+](=O)[O-])c1Sc1ncnc2nc[nH]c12`, the compound was classed as inactive. On to `CCc1cc(SCc2sc(-c3ccc(C(F)(F)F)cc3)nc2CN2CCN(c3ccc(OC)cc3)CC2)ccc1OCC(=O)O`, for which the AC50 was 45 µM (active).

Regarding `C[C@](N)(Cc1ccc(O)c(O)c1)C(=O)O`, the call was inactive. Take `COc1ccc(-n2nc(C(F)F)cc2-c2ccc(S(C)=O)cc2)cc1` (stereo not given): the outcome was inactive.

For the compound `CC[C@H]1OC(=O)[C@H](C)[C@@H](O[C@H]2C[C@@](C)(OC)[C@@H](O)[C@H](C)O2)[C@H](C)[C@@H](O[C@@H]2O[C@H](C)C[C@H](N(C)C)[C@H]2O)[C@](C)(O)C[C@@H](C)C(=O)[C@H](C)[C@@H](O)[C@]1(C)O`, the call was inactive. Still for that read-out and setting: next, `O=C(NS(=O)(=O)/C=C/c1ccccc1)c1ccc(F)cc1Cl`: “inactive”; `CC(=O)OCCC(C)C`: “inactive”. In the case of `CNS(=O)(=O)c1cc(C(=O)N2CCC(CCN3C4CCC3CC(n3c(C)nc5ccccc53)C4)(c3cccc(F)c3)CC2)c(Cl)cc1F` (stereo not given), the AC50 was 10.3 µM (active). For the compound `O=P(OC(CCl)CCl)(OC(CCl)CCl)OC(CCl)CCl`, the concentration at half-maximal activity (AC50) was 39.6 µM (active).

For the compound `COC(=O)c1ccccc1O`, the compound was called inactive. Same read-out and setting: to `O=C(O)CC(O)C(=O)O` (stereo not given) belongs “inactive”.

Regarding `Oc1ccc2c(c1)-c1ccccc1C2`, the AC50 is 80.3 µM (active). Consider `CC(C)(O)c1coc(S(=O)(=O)NC(=O)Nc2c3c(cc4c2CCC4)CCC3)c1`, for which the result was inactive. For the compound `CCOCCOCCOCCO`, the outcome was inactive. As to `CCCCCCCCO`, the compound was classed as inactive. On to `O=c1[nH]c2ccc(S(=O)CCN3CCC(Cc4ccc(F)cc4)CC3)cc2o1` (stereo not given), for which the outcome was inactive. As for `CCCC(=O)OCC`, the compound was called inactive. In the case of `CCCCC(CC)COC(=O)c1ccc(C(=O)OCC(CC)CCCC)cc1` (stereo not given), the call was inactive. As for `COCCOc1cc2cc(C(=O)NC3CCN(C(C)C)CC3)n(CC(=O)Nc3ccc(Cl)cn3)c2cn1`, the half-maximal activity concentration (AC50) was 63.2 µM (active). The same measure, in the same setting: next, `Fc1ccccc1[C@@H](F)COC1CCC(Nc2ncnc3[nH]ncc23)CC1` (stereo not given in full): 60 µM (active). Turning to `Cc1ccc(O)cc1`, the call was inactive. As to `CC/C(=C\C(=N/O)C(N)=O)C(C)[N+](=O)[O-]` (stereo not given), the result was inactive.

In the case of `CCC(C)(C)C(=O)O[C@H]1C[C@@H](C)C=C2C=C[C@H](C)[C@H](CC[C@@H]3C[C@@H](O)CC(=O)O3)[C@H]21`, the AC50 was 2.62 µM (active).

Turning to `CC(C)CCCCCCOC(=O)c1ccc(C(=O)OCCCCCCC(C)C)c(C(=O)OCCCCCCC(C)C)c1`, the compound was classed as inactive. Turning to `CNCc1ccc(NC(=O)c2c[nH]c3c2C(=O)CCC3)cc1`, the result was inactive. Take `CC(C)CC(C)(O)C#CC(C)(O)CC(C)C` (stereo not given): the compound was classed as inactive. As for `Cc1ccc(S(=O)(=O)O)cc1C`, the outcome was inactive. For `COC(=O)CC(=O)OC`, the compound was called inactive. On to `O=C(O)c1cccc(Oc2ccccc2)c1`, for which the call was inactive. For the compound `Cc1ccc(C)c(O)c1`, the outcome was inactive.
